Results published in PubChem BioAssay (Tox21).
Values joined by “and” are separate entries in the source; they are usually repeats but may differ in a detail not shown here. Equal entries are not always repeated. Inconclusive results are not listed. A call without a number means that no potency is given here. A structure can be active in one record and inactive in another. Active and inactive are the calls of the source. Calls follow the shape of the dose curve; as a rule, active = well fitted curve in the direction sought with a large enough effect in the repeat runs; inconclusive = weak or mixed curves; inactive = no such curve, though single readings can be large; an effect the other way counts as inactive or inconclusive.

molecular target: Cytochrome P450 2C9 (Homo sapiens) (UniProt P11712); assay: Cytochrome P450 Family 2 Subfamily C Member 9 (CYP2C9) small molecule antagonists: luciferase reporter qHTS assay (AID 1671198); details: P450-Glo CYP2C9 enzyme assay, luciferin luminescence; series mostly up to 115 µM; activity change, negative = inhibition: at the top concentration; also: potency is read from the fitted curve at half-maximal effect
Sequence (P11712 whole entry, looked up): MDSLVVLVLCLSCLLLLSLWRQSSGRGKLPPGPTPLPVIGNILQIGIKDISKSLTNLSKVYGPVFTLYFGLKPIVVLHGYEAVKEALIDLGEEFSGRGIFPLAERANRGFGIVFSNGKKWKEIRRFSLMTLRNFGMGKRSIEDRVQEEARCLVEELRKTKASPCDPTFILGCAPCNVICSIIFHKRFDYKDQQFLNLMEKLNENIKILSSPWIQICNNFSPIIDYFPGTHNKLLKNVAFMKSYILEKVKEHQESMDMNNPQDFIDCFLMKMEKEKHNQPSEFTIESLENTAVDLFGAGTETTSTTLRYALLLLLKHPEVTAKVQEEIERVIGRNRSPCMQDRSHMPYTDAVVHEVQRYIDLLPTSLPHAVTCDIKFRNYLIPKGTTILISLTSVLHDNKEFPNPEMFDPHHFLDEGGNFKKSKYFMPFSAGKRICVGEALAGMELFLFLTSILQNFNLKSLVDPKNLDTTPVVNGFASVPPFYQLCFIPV
Procedure, shortened: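 CYP2C9 activity was measured with a P450-Glo proluciferin substrate. Enzyme–substrate mix was held with compound for 10 min at room temperature, then NADPH regeneration solution was added for 1 h at 37C. Luciferin product was read as luminescence.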
Also: nearly all actives have a fitted effect of over 50% in size.

Structure (SMILES)	Potency	activity change, negative = inhibition
O=NN1CCCCCCC1	inactive	
CCCN(CCC)c1c([N+](=O)[O-])cc(C(F)(F)F)cc1[N+](=O)[O-]	22.4 µM (active)	
C#CCN(C)[C@H](C)Cc1ccccc1	inactive	
C=C(C)CCl	inactive	
Cc1cc(-c2cc(C)c(N)c(C)c2)cc(C)c1N	40 µM (active) and 22 µM (active)	
O=C1CCCN1		-10.4% (inactive)
CCCCCOC(=O)c1ccccc1C(=O)OCCCCC	28.2 µM (active) and 7.96 µM (active)	
C1CC2OC2CC1C1CO1 (stereo not given)	inactive	
[O-][Cl+2]([O-])O	inactive	
O=c1ccc(=O)[nH][nH]1		-1.97% (inactive)
COc1ccc2c3c1O[C@H]1[C@@H](O)C=C[C@H]4[C@@H](C2)N(C)CC[C@@]341	inactive	
CC(=O)C=C(C)C	inactive	
Cc1ccccc1O		-22.9% (inactive)
CC(C)(C)OOC(=O)c1ccccc1		-18.5% (inactive)
O=c1n(Cl)c(=O)n(Cl)c(=O)n1Cl		-4.82% [at 53 µM] (inactive)
Cc1ccc(N)cc1Cl	32.1 µM (active) and 35.6 µM (active)	
CCN(CC)c1ccccc1	inactive and 71 µM (active)	
Cc1ccc([N+](=O)[O-])cc1C		-14.6% (inactive)

Structure (SMILES)	Potency	activity change, negative = inhibition
C=CC(N)=O		-11.9% (inactive)
c1ccc(OP(Oc2ccccc2)Oc2ccccc2)cc1		-17% (inactive)
CC(C)N1C(=O)c2ccccc2NS1(=O)=O	20 µM (active) and 17.8 µM (active)	
ClCc1cccnc1	inactive	
O=S(=O)(c1ccc(O)cc1)c1ccc(O)cc1	inactive	
CC(C#N)CCC#N (stereo not given)	inactive	
CCc1cccc(C)c1N(C(=O)CCl)C(C)COC (stereo not given)	29.9 µM (active) and 28.3 µM (active)	
CCCCN(CCCC)SN(C)C(=O)Oc1cccc2c1OC(C)(C)C2	40.6 µM (active) and 31.7 µM (active)	
C=CCO	inactive	
C1CN2CCN1CC2		-8.57% (inactive)
COCCl		-13.1% [at 53 µM] (inactive)
CN(C)CCO	inactive	
[N-]=[N+]=[N-]	38.6 µM (active) and 35.6 µM (active)	
O=NN1CCCC1		-5.48% (inactive)
ClCCBr		-5.42% (inactive)
O=c1[nH]c2ccccc2c(=O)o1	inactive	
CC(C)NC(=O)N1CC(=O)N(c2cc(Cl)cc(Cl)c2)C1=O	1.26 µM (active)	
CCCCN(CC)C(=O)SCCC	inactive	

molecular target: Cytochrome P450 1A2 (Homo sapiens) (UniProt P05177); assay: Cytochrome P450 Family 1 Subfamily A Member 2 (CYP1A2) small molecule antagonists: luciferase reporter qHTS assay (AID 1671199); details: P450-Glo CYP1A2 enzyme, luciferin luminescence, 1 h; series mostly up to 115 µM; activity change, negative = inhibition: at the top concentration; also: potency is read from the fitted curve at half-maximal effect
Sequence (P05177 whole entry, looked up): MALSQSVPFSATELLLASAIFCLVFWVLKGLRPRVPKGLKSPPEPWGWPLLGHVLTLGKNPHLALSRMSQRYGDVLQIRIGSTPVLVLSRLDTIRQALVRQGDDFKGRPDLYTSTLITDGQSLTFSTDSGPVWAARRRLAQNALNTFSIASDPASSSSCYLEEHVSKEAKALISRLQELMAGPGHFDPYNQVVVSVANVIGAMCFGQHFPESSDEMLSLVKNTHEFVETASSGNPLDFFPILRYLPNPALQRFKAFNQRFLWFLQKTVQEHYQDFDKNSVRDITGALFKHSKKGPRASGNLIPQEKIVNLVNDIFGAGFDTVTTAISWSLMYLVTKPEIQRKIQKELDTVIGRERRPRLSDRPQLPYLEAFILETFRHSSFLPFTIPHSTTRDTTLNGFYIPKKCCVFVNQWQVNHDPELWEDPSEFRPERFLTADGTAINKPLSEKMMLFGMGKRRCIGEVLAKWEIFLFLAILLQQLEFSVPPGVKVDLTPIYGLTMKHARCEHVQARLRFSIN
Procedure, shortened: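 Quantitative high-throughput format using the P450-Glo CYP1A2 system. Reaction initiated by NADPH regeneration solution, 1 h at room temperature, then stopped with detection reagent; luminescence measured 20 min later.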

Structure (SMILES)	activity change, negative = inhibition	Potency
O=NN1CCCCCCC1	-23.2% (inactive)	
CCCN(CCC)c1c([N+](=O)[O-])cc(C(F)(F)F)cc1[N+](=O)[O-]		20 µM (active)
C#CCN(C)[C@H](C)Cc1ccccc1		17.8 µM (active) and inactive
C=C(C)CCl	-9.56% [at 10.5 µM] (inactive)	
Cc1cc(-c2cc(C)c(N)c(C)c2)cc(C)c1N		712 nM (active) and 311 nM (active)
O=C1CCCN1	-28.5% (inactive)	
CCCCCOC(=O)c1ccccc1C(=O)OCCCCC		17.8 µM (active) and 8.94 µM (active)
C1CC2OC2CC1C1CO1 (stereo not given)		inactive
[O-][Cl+2]([O-])O		inactive
O=c1ccc(=O)[nH][nH]1	-11% (inactive)	
COc1ccc2c3c1O[C@H]1[C@@H](O)C=C[C@H]4[C@@H](C2)N(C)CC[C@@]341		inactive
CC(=O)C=C(C)C		inactive
Cc1ccccc1O		39.9 µM (active)
CC(C)(C)OOC(=O)c1ccccc1	-22% (inactive)	
O=c1n(Cl)c(=O)n(Cl)c(=O)n1Cl	-12.1% [at 53 µM] (inactive)	
Cc1ccc(N)cc1Cl		1.28 µM (active) and 1.59 µM (active)
CCN(CC)c1ccccc1		inactive
Cc1ccc([N+](=O)[O-])cc1C		inactive

Structure (SMILES)	activity change, negative = inhibition	Potency
C=CC(N)=O		35.7 µM (active) and inactive
c1ccc(OP(Oc2ccccc2)Oc2ccccc2)cc1	-26.4% (inactive)	
CC(C)N1C(=O)c2ccccc2NS1(=O)=O		inactive
ClCc1cccnc1		62.2 µM (active) and inactive
O=S(=O)(c1ccc(O)cc1)c1ccc(O)cc1	-26.4% (inactive)	
CC(C#N)CCC#N (stereo not given)		inactive
CCc1cccc(C)c1N(C(=O)CCl)C(C)COC (stereo not given)		66.9 µM (active) and inactive
CCCCN(CCCC)SN(C)C(=O)Oc1cccc2c1OC(C)(C)C2		36.2 µM (active) and 39.9 µM (active)
C=CCO	-15.6% (inactive)	
C1CN2CCN1CC2		inactive
COCCl		20.1 µM (active)
CN(C)CCO		inactive
[N-]=[N+]=[N-]		43.3 µM (active) and inactive
O=NN1CCCC1		33.2 µM (active) and inactive
ClCCBr	-18.6% (inactive)	
O=c1[nH]c2ccccc2c(=O)o1		inactive and 35.6 µM (active)
CC(C)NC(=O)N1CC(=O)N(c2cc(Cl)cc(Cl)c2)C1=O		12.6 µM (active)
CCCCN(CC)C(=O)SCCC		inactive

molecular target: Voltage-gated inwardly rectifying potassium channel KCNH2 (Homo sapiens) (UniProt Q12809); assay: Human Ether-a-go-go-Related Gene (hERG) channel small molecule antagonists: fluorescence cell-based qHTS assay (AID 1671200); details: hERG-U2OS cells, FluxOR thallium flux fluorescence; series mostly up to 76.8 µM; activity change, negative = inhibition: at the top concentration;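 also: hERG-expressing U2OS cells given a thallium stimulus after FluxOR II dye loading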
Sequence (Q12809 whole entry, looked up): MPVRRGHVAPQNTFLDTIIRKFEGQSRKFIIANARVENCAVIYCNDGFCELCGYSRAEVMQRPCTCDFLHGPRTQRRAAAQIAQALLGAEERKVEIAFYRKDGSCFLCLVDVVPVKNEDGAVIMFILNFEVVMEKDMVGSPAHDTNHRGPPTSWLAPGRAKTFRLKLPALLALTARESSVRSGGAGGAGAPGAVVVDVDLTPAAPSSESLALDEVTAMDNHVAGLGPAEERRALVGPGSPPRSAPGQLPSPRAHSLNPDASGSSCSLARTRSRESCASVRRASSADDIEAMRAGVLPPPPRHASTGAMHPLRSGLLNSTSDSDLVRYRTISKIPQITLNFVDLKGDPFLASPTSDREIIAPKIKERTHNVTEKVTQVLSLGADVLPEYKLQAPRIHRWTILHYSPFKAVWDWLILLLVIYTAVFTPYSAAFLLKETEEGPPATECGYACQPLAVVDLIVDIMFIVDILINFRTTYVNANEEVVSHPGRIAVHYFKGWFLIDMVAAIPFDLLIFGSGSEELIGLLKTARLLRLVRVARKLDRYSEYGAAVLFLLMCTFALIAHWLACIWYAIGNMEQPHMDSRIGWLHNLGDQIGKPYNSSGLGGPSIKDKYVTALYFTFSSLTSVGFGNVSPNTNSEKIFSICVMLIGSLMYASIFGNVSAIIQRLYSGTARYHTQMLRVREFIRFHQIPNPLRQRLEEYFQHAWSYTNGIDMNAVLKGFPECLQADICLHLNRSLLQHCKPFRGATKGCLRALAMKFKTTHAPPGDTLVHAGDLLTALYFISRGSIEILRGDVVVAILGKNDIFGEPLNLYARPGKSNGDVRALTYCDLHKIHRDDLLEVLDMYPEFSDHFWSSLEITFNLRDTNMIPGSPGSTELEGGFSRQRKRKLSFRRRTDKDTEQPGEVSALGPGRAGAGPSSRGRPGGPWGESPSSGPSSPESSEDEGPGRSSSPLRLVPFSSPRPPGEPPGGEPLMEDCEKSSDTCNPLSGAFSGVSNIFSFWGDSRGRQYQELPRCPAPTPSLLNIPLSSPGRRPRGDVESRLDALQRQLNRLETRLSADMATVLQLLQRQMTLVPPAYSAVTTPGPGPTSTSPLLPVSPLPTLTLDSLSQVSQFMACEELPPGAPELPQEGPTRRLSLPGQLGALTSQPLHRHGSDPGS
Procedure, shortened: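 Kinetic two-minute fluorescence traces, sampled at 1 s, were collected following thallium stimulus of U2OS cells (1000 per well) that had been cultured overnight at 37 C and loaded with FluxOR II.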

Structure (SMILES)	Potency
O=NN1CCCCCCC1	inactive
C#CCN(C)[C@H](C)Cc1ccccc1	inactive
C=C(C)CCl	inactive
Cc1cc(-c2cc(C)c(N)c(C)c2)cc(C)c1N	inactive
O=C1CCCN1	inactive
C1CC2OC2CC1C1CO1 (stereo not given)	inactive
[O-][Cl+2]([O-])O	inactive
O=c1ccc(=O)[nH][nH]1	inactive
COc1ccc2c3c1O[C@H]1[C@@H](O)C=C[C@H]4[C@@H](C2)N(C)CC[C@@]341	inactive
CC(=O)C=C(C)C	inactive
Cc1ccccc1O	inactive
CC(C)(C)OOC(=O)c1ccccc1	inactive
O=c1n(Cl)c(=O)n(Cl)c(=O)n1Cl	inactive
Cc1ccc(N)cc1Cl	inactive
CCN(CC)c1ccccc1	inactive
Cc1ccc([N+](=O)[O-])cc1C	inactive
c1ccc(OP(Oc2ccccc2)Oc2ccccc2)cc1	inactive

Structure (SMILES)	Potency
CC(C)N1C(=O)c2ccccc2NS1(=O)=O	inactive
ClCc1cccnc1	inactive
O=S(=O)(c1ccc(O)cc1)c1ccc(O)cc1	inactive
CC(C#N)CCC#N (stereo not given)	inactive
CCc1cccc(C)c1N(C(=O)CCl)C(C)COC (stereo not given)	inactive
CCCCN(CCCC)SN(C)C(=O)Oc1cccc2c1OC(C)(C)C2	inactive
C=CCO	inactive
C1CN2CCN1CC2	inactive
COCCl	inactive
CN(C)CCO	inactive
[N-]=[N+]=[N-]	inactive
O=NN1CCCC1	inactive
ClCCBr	inactive
O=c1[nH]c2ccccc2c(=O)o1	inactive
CC(C)NC(=O)N1CC(=O)N(c2cc(Cl)cc(Cl)c2)C1=O	inactive
CCCCN(CC)C(=O)SCCC	inactive
